{"source": "PubChem BioAssay AID651958", "about": "(The Scripps Research Institute Molecular Screening Center, 2012)", "note": "The whole screen tested about 370,000 compounds, of which about 2,000 (0.54%) were called active. The sample holds actives, similar compounds and a random draw of the others, so the mix is not that of the screen. A number with no mark means an inactive call. Rule as the data show it: active = inhibition above about 30%; inactive = the rest."}
{"test_system": "Crimean-Congo hemorrhagic fever virus L polyprotein viral ovarian tumor (vOTU) protease domain", "experiment": "CCHFV vOTU protease inhibitors, primary screen, biochemical, Pep-AMC substrate, fluorescence (AID 651958); also: 0% = vehicle wells with enzyme and 100% = no enzyme wells", "conditions": "at 11.5 µM, hits give high values"}
{"smiles": "COc1ccc(C(C#N)N2N=C(C)CC2(C)C)cc1", "note": "(stereo not given)", "inhibition": "4.09%"}
{"smiles": "O=C(CNC(c1ccccc1)c1ccccc1)Nc1ccc(F)cc1", "inhibition": "-6.64%"}
{"smiles": "COCCNC(=O)C1C(=O)Nc2ccccc2C(=O)N1c1ccc2c(c1)OCCO2", "note": "(stereo not given)", "inhibition": "26.3%"}
{"smiles": "Cc1ccc(N(CCC(=O)O)S(=O)(=O)c2cccc(C(F)(F)F)c2)cc1", "inhibition": "-2.86%"}
{"smiles": "Nc1ccc(N=Nc2ccccc2Cl)c(N)n1", "inhibition": "30% (active)"}
{"smiles": "COc1ccc(Br)cc1S(=O)(=O)N1CCN=C1C", "inhibition": "-6.47%"}
{"smiles": "COc1ccc2c(c1)[C@@]13CCCCC1[C@@H](C2)NCC3", "note": "(stereo not given in full)", "inhibition": "-1.34%"}
{"smiles": "CN(C)c1ccc(N/C=C/C(=O)C(F)(F)F)cc1", "inhibition": "65% (active)"}
{"smiles": "COc1ccccc1C(=O)NCCC(=O)NN1C(=O)NC2(CCCCC2)C1=O", "inhibition": "-3.82%"}
{"smiles": "CCCNC(=S)N1CCC(NC(=O)C23CC4CC(CC(C4)C2)C3)CC1", "inhibition": "-4.34%"}
{"smiles": "Cc1nnc(NC(=O)Nc2ccc(Cl)c(Cl)c2)s1", "inhibition": "43.4% (active)"}
{"smiles": "NC1=CC(=O)C(=O)c2cccnc21", "inhibition": "104% (active)"}
{"smiles": "Cc1ccccc1CN1CCN(C(=O)c2cccc(F)c2)CC1", "inhibition": "6.94%"}
{"smiles": "C=CCC[C@@H](CCCCC)OC(=O)/C=C/[C@@H](O)[C@H](O)C[C@H](O)CC=C", "inhibition": "32.8% (active)"}
{"smiles": "CCCC(=O)NC(=S)Nc1ccc(CN2CCOCC2)cc1", "inhibition": "9.86%"}
{"smiles": "COC(=O)C1=C(Nc2ccc(C)cc2)C=C(C)C(C(=O)OC)C1c1ccc(F)cc1", "note": "(stereo not given)", "inhibition": "15.8%"}
{"smiles": "CCOc1ccc(C(=O)Nc2ccc(S(=O)(=O)NCC3CCCO3)cc2)cc1OCC", "note": "(stereo not given)", "inhibition": "35% (active)"}
{"smiles": "Cc1ccc(NC(=O)c2nc[nH]c2C(=O)N[C@@H](CCCCNC(=O)OC(C)(C)C)C(=O)OC(C)(C)C)cc1", "inhibition": "27.1%"}
{"smiles": "CCn1c(O)c(N=NC2=NC(=O)CS2)c2cc(C)ccc21", "inhibition": "10.8%"}
{"smiles": "NS(=O)(=O)c1ccc(CCNC(=O)c2ccc(Cl)cc2[N+](=O)[O-])cc1", "inhibition": "2.43%"}
{"smiles": "COc1cc(NC(=S)N2CCCC(C)C2)c(OC)cc1Cl", "note": "(stereo not given)", "inhibition": "7.18%"}
{"smiles": "COc1ccc(C(=O)OCCN(C)C2CN(Cc3cn(Cc4cccc(C)c4)nn3)S(=O)(=O)C2)cc1OC", "note": "(stereo not given)", "inhibition": "-1.74%"}
{"smiles": "COC(=O)C1=CN(c2c(C)cc(C)cc2C)C(N)=C(C#N)C1c1cccc(F)c1", "note": "(stereo not given)", "inhibition": "4.61%"}
{"smiles": "Cc1cc(N2CCNC[C@@H]2C)ccc1N1CC[C@H](O)C1", "inhibition": "-1.97%"}
{"smiles": "COP(=O)(Sc1ccccc1)C(Cc1ccccc1)NC(=O)OCc1ccccc1", "note": "(stereo not given)", "inhibition": "3.36%"}
{"smiles": "O=C(O)CCN1C(=O)CC2(CCCCC2)C1=O", "inhibition": "2.77%"}
{"smiles": "CCOC(=O)N1CCN(Cc2nc3cc(NC(=O)CC)ccc3n2CC)CC1", "inhibition": "10.5%"}
{"smiles": "Cc1ccnc(NS(=O)(=O)c2ccc(NC(=O)c3oc4ccccc4c3C)cc2)n1", "inhibition": "29.9% (active)"}
{"smiles": "CC(=O)NC(C(=O)NCC(N)=O)C(C)C", "note": "(stereo not given)", "inhibition": "3.21%"}
{"smiles": "CCOc1cc(S(=O)(=O)NC2CC(C)(C)NC(C)(C)C2)ccc1F", "inhibition": "13.1%"}
{"smiles": "COCCn1c(SCc2nc3cc(OC)c(OC)cc3c(=O)[nH]2)nnc1-c1ccncc1", "inhibition": "-3.09%"}
{"smiles": "CCOc1ccc(C2C(C#N)=C(N)N(N(C)C)C3=C2C(=O)CCC3)cc1", "note": "(stereo not given)", "inhibition": "16.2%"}
{"smiles": "CN(CC1CCCO1)S(=O)(=O)c1ccc(C(=O)Nc2ccc(F)cc2)cc1", "note": "(stereo not given)", "inhibition": "5.87%"}
{"smiles": "O=C(Cn1cnc2c(OCc3ccccc3)ncnc21)NCc1nc2ccccc2[nH]1", "inhibition": "-9.89%"}
{"smiles": "O=C(NCc1ccc(F)cc1)c1cc(C2CCCCN2C(=O)C2CCCCC2)on1", "note": "(stereo not given)", "inhibition": "33.5% (active)"}
{"smiles": "Cc1cccc(OP(=O)(Oc2cccc(C)c2)OC(c2ccccc2)C(F)(F)F)c1", "note": "(stereo not given)", "inhibition": "2.83%"}
{"smiles": "CCCCNC(=O)C1CCC(=O)N1CCc1ccccc1", "note": "(stereo not given)", "inhibition": "0.15%"}
{"smiles": "Cc1ccc(NC(=O)c2ccc(S(=O)(=O)NCC3CCCO3)cc2)cc1C", "note": "(stereo not given)", "inhibition": "-7.16%"}
{"smiles": "CCOC(=O)NN1C(=O)c2ccccc2NC1c1ccccc1O", "note": "(stereo not given)", "inhibition": "-25.4%"}
{"smiles": "CCC1(C)Cc2c(sc3nnn(CC(=O)Nc4ccc(Cl)cc4)c(=O)c23)CO1", "note": "(stereo not given)", "inhibition": "-1.67%"}
{"smiles": "C=CCn1c(SCc2cccc(F)c2)nc2cc(C(=O)N3CCC(C(N)=O)CC3)ccc2c1=O", "inhibition": "14.2%"}
{"smiles": "Cc1ccc(S(=O)(=O)NC(C(=O)N2CCOCCOCCOCCOCC2)c2ccccc2)cc1", "note": "(stereo not given)", "inhibition": "-5.21%"}
{"smiles": "CCOCCc1c(O)[nH]c(=S)[nH]c1=O", "inhibition": "5.12%"}
{"smiles": "CCc1ccc(OC(C)C(=O)Nc2ccc(S(=O)(=O)Nc3cc(C)on3)cc2)cc1", "note": "(stereo not given)", "inhibition": "7.95%"}
{"smiles": "Cc1ccc(C23CC4CC(CC(C(=O)NCC(=O)O)(C4)C2)C3)cc1", "inhibition": "12.6%"}
{"smiles": "COc1ccc2c(c1)C(C)=CC(C)(C)N2C(=O)Nc1ccccc1", "inhibition": "51.4% (active)"}
{"smiles": "COc1cccc(NC(=O)C(=O)c2cn(CC(=O)N3CCOCC3)c3ccccc23)c1", "inhibition": "40.2% (active)"}
{"smiles": "CSc1ccccc1NC(=O)c1cc(C2CC2)on1", "inhibition": "11.1%"}
{"smiles": "Cc1ccc(-n2ncc(C(=O)NC3CC3)c2C2CCN(C(=O)OC(C)(C)C)CC2)c(C)c1", "inhibition": "16%"}
{"smiles": "CC(C(=O)N=Nc1c(O)n(C)c2ccc(Br)cc12)n1cnc2ccccc2c1=O", "note": "(stereo not given)", "inhibition": "-4.46%"}
{"smiles": "Cc1cccc(C)c1NC1=NC(=S)N(c2ccc(N(C)C)cc2)C1(C)C", "inhibition": "27.5%"}
{"smiles": "CCN(C[C@H]1N[C@@](CC)(C(=O)OC)[C@H]2C(=O)N(Cc3ccccc3)C(=O)[C@@H]12)S(=O)(=O)c1ccc(C(F)(F)F)cc1", "inhibition": "29.7% (active)"}
{"smiles": "CCNC(=O)N1CCCC(C(=O)c2ccc(-c3ccccc3)cc2)C1", "note": "(stereo not given)", "inhibition": "-6.51%"}
{"smiles": "Cc1ccc2c(c1)C(c1ccccc1)N(C(=O)c1ccc(S(=O)(=O)N3CCOCC3)cc1)CC(=O)N2", "note": "(stereo not given)", "inhibition": "-6.16%"}
{"smiles": "CC(Oc1cccc(Cl)c1)C(=O)Nc1ccc(S(=O)(=O)Nc2ncccn2)cc1", "note": "(stereo not given)", "inhibition": "-1.27%"}
